# Measurements from PubChem BioAssay (NCI).
# Several values for one entry are separate records, joined by “and”; a condition that tells them apart may be missing. Identical values can stand only once. This is part of a sample that, as a whole, favours compounds with a hit. Of some 83,000 tested, about 20% had one in any assay.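 Single-concentration screen, 48 h exposure, 96-well plates. Endpoint: percent growth. Below 10 = active.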 Activity calls are given as the source filed them.
# How the values were obtained:
# Assay in all cases: NCI-60 one-dose screen, 48 h (100 = growth as untreated, 0 = no growth, -100 = all killed)
# Settings in all cases: 10 µM unless noted
# SK-MEL-2 melanoma = system: SK-MEL-2 melanoma
# EKVX NSCLC = system: EKVX NSCLC
# SN12C renal = system: SN12C renal
# UO-31 renal = system: UO-31 renal
# ACHN renal = system: ACHN renal
# CAKI-1 renal = system: CAKI-1 renal
# A498 renal = system: A498 renal
# CCRF-CEM leukemia = system: CCRF-CEM leukemia
# MOLT-4 leukemia = system: MOLT-4 leukemia
# SR leukemia = system: SR leukemia
# RPMI-8226 leukemia = system: RPMI-8226 leukemia
# OVCAR-8 ovarian = system: OVCAR-8 ovarian
# OVCAR-5 ovarian = system: OVCAR-5 ovarian
# OVCAR-4 ovarian = system: OVCAR-4 ovarian
# SK-OV-3 ovarian = system: SK-OV-3 ovarian
# IGROV1 ovarian = system: IGROV1 ovarian
# OVCAR-3 ovarian = system: OVCAR-3 ovarian
# NCI/ADR-RES ovarian = system: NCI/ADR-RES ovarian
# TK-10 renal = system: TK-10 renal
# HS 578T breast = system: HS 578T breast
Compound,growth (SK-MEL-2 melanoma),growth (EKVX NSCLC),growth (SN12C renal),growth (UO-31 renal),growth (ACHN renal),growth (CAKI-1 renal),growth (A498 renal),growth (CCRF-CEM leukemia),growth (MOLT-4 leukemia),growth (SR leukemia),growth (RPMI-8226 leukemia),growth (OVCAR-8 ovarian),growth (OVCAR-5 ovarian),growth (OVCAR-4 ovarian),growth (SK-OV-3 ovarian),growth (IGROV1 ovarian),growth (OVCAR-3 ovarian),growth (NCI/ADR-RES ovarian),growth (TK-10 renal),growth (HS 578T breast)
CCNC1=CC(=O)c2ncccc2C1=O,26.9% (inactive),72.6% (inactive),-32.2% (active),48.4% (inactive),59% (inactive),55.8% (inactive),80.8% (inactive),76.7% (inactive),52.6% (inactive),50.9% (inactive),66.4% (inactive),51.9% (inactive),-53.7% (active),47.1% (inactive),73.5% (inactive),63.2% (inactive),1.49% (active),56% (inactive),–,–
Cc1ccc([N+](=O)[O-])cc1Br,95.6% (inactive),–,98.2% (inactive),92.1% (inactive),98.3% (inactive),101% (inactive),88.5% (inactive),105% (inactive),81.7% (inactive),83% (inactive),108% (inactive),91.1% (inactive),89.9% (inactive),105% (inactive),96.4% (inactive),113% (inactive),107% (inactive),108% (inactive),97.1% (inactive),94.8% (inactive)
CCN(CC)CCNC(=O)c1ccc(NCN2C(=O)NC(c3ccccc3)(c3ccccc3)C2=O)cc1,–,90.6% (inactive) and 95.3% (inactive),107% (inactive) and 105% (inactive),86.6% (inactive) and 67.1% (inactive),–,90.5% (inactive) and 88.1% (inactive),81.1% (inactive) and 205% (inactive),101% (inactive),102% (inactive) and 108% (inactive),99.5% (inactive) and 113% (inactive),104% (inactive),99.9% (inactive) and 111% (inactive),104% (inactive) and 119% (inactive),105% (inactive) and 104% (inactive),123% (inactive) and 90.9% (inactive),144% (inactive) and 107% (inactive),110% (inactive) and 98.8% (inactive),107% (inactive) and 111% (inactive),115% (inactive) and 114% (inactive),98.4% (inactive) and 103% (inactive)
O=[N+]([O-])c1cccc2ccc(N/N=C/c3ccccc3O)nc12,–,78.8% (inactive) and 82.1% (inactive),96.4% (inactive) and 98.5% (inactive),26.6% (inactive) and 64.3% (inactive),–,80.3% (inactive),92.8% (inactive) and 95% (inactive),3.42% (active) and 86.9% (inactive),16.6% (inactive) and 57% (inactive),60.4% (inactive),6.55% (active) and 93.4% (inactive),91.9% (inactive) and 95% (inactive),113% (inactive) and 116% (inactive),93.3% (inactive) and 100% (inactive),108% (inactive) and 111% (inactive),-10.5% (active),40.5% (inactive) and 101% (inactive),59% (inactive) and 106% (inactive),150% (inactive) and 120% (inactive),–
CCOC(=O)c1csc(N)n1,–,99.2% (inactive) and 99% (inactive),100% (inactive) and 105% (inactive),88.5% (inactive) and 91.9% (inactive),102% (inactive) and 104% (inactive),66.6% (inactive),93.5% (inactive),91% (inactive) and 98.5% (inactive),79.3% (inactive) and 106% (inactive),102% (inactive),83.7% (inactive) and 97.4% (inactive),97.4% (inactive),106% (inactive) and 104% (inactive),104% (inactive) and 94.9% (inactive),101% (inactive) and 98% (inactive),56.3% (inactive) and 109% (inactive),108% (inactive) and 107% (inactive),111% (inactive) and 104% (inactive),111% (inactive) and 97.3% (inactive),95.1% (inactive) and 101% (inactive)
CS(=O)(=O)c1nsc(N)n1,–,–,101% (inactive),91.4% (inactive),107% (inactive),103% (inactive),97.4% (inactive),106% (inactive),103% (inactive),98.8% (inactive),106% (inactive),104% (inactive),97.3% (inactive),103% (inactive),95.4% (inactive),101% (inactive),107% (inactive),104% (inactive),101% (inactive),103% (inactive)
Cc1nc(Nc2ccc(Cl)cc2)c2cnn(-c3ccccc3)c2n1,–,91.3% (inactive),102% (inactive),94.6% (inactive),105% (inactive),–,83.5% (inactive),26.1% (inactive),106% (inactive),101% (inactive),108% (inactive),104% (inactive),108% (inactive),103% (inactive),116% (inactive),112% (inactive),106% (inactive),98.2% (inactive),95.4% (inactive),97.9% (inactive)
Cc1ccc(N)cc1S(=O)(=O)O,–,109% (inactive) and 105% (inactive),103% (inactive) and 106% (inactive),84.4% (inactive) and 91.5% (inactive),101% (inactive) and 118% (inactive),96.8% (inactive) and 106% (inactive),113% (inactive),60.6% (inactive) and 109% (inactive),94.4% (inactive),89.6% (inactive) and 90.4% (inactive),103% (inactive) and 102% (inactive),108% (inactive) and 100% (inactive),108% (inactive) and 125% (inactive),104% (inactive),106% (inactive) and 116% (inactive),109% (inactive) and 113% (inactive),108% (inactive) and 117% (inactive),–,75% (inactive) and 135% (inactive),100% (inactive) and 94.9% (inactive)
C(=N\OCCc1ccccc1)/c1ccccn1,–,115% (inactive) and 106% (inactive),119% (inactive) and 109% (inactive),109% (inactive) and 98% (inactive),110% (inactive) and 107% (inactive),105% (inactive) and 100% (inactive),96.3% (inactive) and 85.7% (inactive),106% (inactive) and 94.6% (inactive),101% (inactive) and 93.1% (inactive),96.5% (inactive) and 84.3% (inactive),117% (inactive) and 98.3% (inactive),108% (inactive) and 103% (inactive),101% (inactive) and 102% (inactive),114% (inactive) and 113% (inactive),123% (inactive),111% (inactive),105% (inactive) and 104% (inactive),117% (inactive) and 104% (inactive),–,117% (inactive) and 105% (inactive)
Cc1c(Cl)cc(Cl)c(N)c1Cl,–,–,117% (inactive),92.6% (inactive),–,88.7% (inactive),91% (inactive),95.5% (inactive),110% (inactive),117% (inactive),98.1% (inactive),104% (inactive),107% (inactive),108% (inactive),101% (inactive),114% (inactive),112% (inactive),105% (inactive),–,–
CCOC(=O)C(N)Cc1cc(I)c(O)c(I)c1 (stereo unspecified),–,101% (inactive) and 113% (inactive),103% (inactive) and 98.7% (inactive),81.6% (inactive) and 78.6% (inactive),106% (inactive) and 96% (inactive),91.6% (inactive) and 89.2% (inactive),103% (inactive),100% (inactive) and 103% (inactive),102% (inactive) and 112% (inactive),89.3% (inactive) and 104% (inactive),96.4% (inactive) and 107% (inactive),110% (inactive) and 104% (inactive),109% (inactive) and 107% (inactive),108% (inactive) and 107% (inactive),107% (inactive) and 96.6% (inactive),115% (inactive) and 104% (inactive),113% (inactive) and 102% (inactive),98.8% (inactive) and 101% (inactive),–,107% (inactive)
O=[N+]([O-])c1ccc(N/N=C/C2CCCCCC2)c([N+](=O)[O-])c1,–,84.9% (inactive),92% (inactive),61.2% (inactive),–,74.2% (inactive),62.7% (inactive),51.6% (inactive),77.3% (inactive),82.9% (inactive),–,102% (inactive),99.1% (inactive),98.5% (inactive),102% (inactive),91% (inactive),99.8% (inactive),104% (inactive),118% (inactive),96.9% (inactive)
CN(C)CC(CN(C)C)C(O)c1ccccc1 (stereo unspecified),–,96.1% (inactive),103% (inactive),96.1% (inactive),105% (inactive),–,109% (inactive),104% (inactive),106% (inactive),111% (inactive),108% (inactive),104% (inactive),106% (inactive),102% (inactive),103% (inactive),106% (inactive),115% (inactive),100% (inactive),89.5% (inactive),108% (inactive)
